Experimental data published in PubChem BioAssay AID2227 (Johns Hopkins Ion Channel Center, 2009).
Screen size: about 310,000 compounds; about 1,300 (0.42%) were called active. This is one part of a sample in which actives are shown more often than they occur.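 The calls were made as follows: active = B-score of calcium response area above 5 SD of library B-scores, with initial fluorescence ratio within 5 SD of library; inactive = the rest.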

The molecules below were run against Short transient receptor potential channel 4 (Mus musculus) (UniProt Q9QUQ5) (assay: positive allosteric modulators of TRPC4, primary screen, cell-based, mouse TRPC4beta, HEK293 mu-opioid, Fluo-4 calcium (AID 2227;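 as to B-score: B-score of integrated fluorescence ratio over time as area under calcium response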)). Settings: DAMGO EC20, Fluo-4 Ca2+ flux, at 10 µM; stronger effect = higher value.
Sequence of Short transient receptor potential channel 4 (Mus musculus) (Q9QUQ5 whole entry, looked up): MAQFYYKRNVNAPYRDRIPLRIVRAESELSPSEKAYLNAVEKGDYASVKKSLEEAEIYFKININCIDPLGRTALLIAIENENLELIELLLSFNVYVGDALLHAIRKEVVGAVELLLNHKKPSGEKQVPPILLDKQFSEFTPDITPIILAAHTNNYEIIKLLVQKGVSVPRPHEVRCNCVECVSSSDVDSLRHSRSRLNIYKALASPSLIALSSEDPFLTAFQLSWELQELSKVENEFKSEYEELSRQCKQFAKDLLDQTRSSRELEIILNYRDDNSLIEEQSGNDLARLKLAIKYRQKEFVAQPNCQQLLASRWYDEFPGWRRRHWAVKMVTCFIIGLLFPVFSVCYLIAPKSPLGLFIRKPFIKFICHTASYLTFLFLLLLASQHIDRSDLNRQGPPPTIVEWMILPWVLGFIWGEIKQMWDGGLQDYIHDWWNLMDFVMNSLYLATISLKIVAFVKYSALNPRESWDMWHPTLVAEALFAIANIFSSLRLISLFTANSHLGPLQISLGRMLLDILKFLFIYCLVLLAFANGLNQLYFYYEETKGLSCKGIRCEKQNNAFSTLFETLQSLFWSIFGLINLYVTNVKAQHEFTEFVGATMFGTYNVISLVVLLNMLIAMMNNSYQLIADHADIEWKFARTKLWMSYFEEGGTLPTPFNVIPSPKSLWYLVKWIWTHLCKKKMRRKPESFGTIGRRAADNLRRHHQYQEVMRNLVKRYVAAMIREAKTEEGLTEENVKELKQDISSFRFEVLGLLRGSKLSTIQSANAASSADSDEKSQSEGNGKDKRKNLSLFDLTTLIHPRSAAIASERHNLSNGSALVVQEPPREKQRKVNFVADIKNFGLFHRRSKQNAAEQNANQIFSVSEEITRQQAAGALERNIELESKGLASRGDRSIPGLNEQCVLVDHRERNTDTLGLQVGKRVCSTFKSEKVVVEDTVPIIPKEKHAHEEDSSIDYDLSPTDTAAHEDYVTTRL

SMILES | B-score
CCOC(=O)c1ccc(-c2ccc(C(=O)Nc3cccnc3)o2)cc1 | inactive
Cc1cccc(CN2CCC(CNC(=O)Nc3ccc(F)c(Cl)c3)CC2)c1 | inactive
CCN(CC)CCOCCOc1ccc(Cl)c2ccccc12 | 21 (active)
CC(=O)O[C@]1(C(C)=O)CC[C@H]2[C@@H]3C=C(C)C4=CC(=O)CC[C@]4(C)[C@H]3CC[C@@]21C | inactive
Cc1ccc(-c2nnn(CC(=O)N(Cc3ccco3)C(C(=O)NC(C)(C)C)c3ccncc3)n2)o1 (centres undefined) | inactive
O=C(NCc1cccc(Cl)c1)C1CCC(=O)N(C2CC2)C1 (centres undefined) | inactive
CCCc1nc2scc(-c3ccc(C)cc3)c2c(=O)n1N | inactive
O=C(O)c1ccc(Cn2c(=S)[nH]c3cc(Cl)ccc3c2=O)cc1 | inactive
CN(C)CCCSc1ccccc1NC(=O)/C=C/c1ccccc1 | inactive
COc1cc(NS(=O)(=O)c2ccc(NC(=S)NC(=O)c3ccccc3)cc2)nc(OC)n1 | inactive
Cc1cccc(Cn2c(SCCO)nc3c2c(=O)n(C)c(=O)n3C)c1 | inactive
ONC(=Nc1ccccc1)c1ccccc1Cl | inactive
N=c1c2c3c(sc2ncn1N)CCCCC3 | 10 (active)
Cc1ccc(Cl)cc1N1CCN(C(=O)c2cccc3c(=O)c(C)c(-c4ccccc4)oc23)CC1 | 24 (active)
CCN(CCn1cccn1)Cc1cn[nH]c1-c1ccc(OC)cc1F | inactive
O=C(NCCN1CCOCC1)c1cc(Sc2cccc(Cl)c2)nc2ccccc12 | inactive
Cc1cc(-n2nc(C)cc2C)n2nc(C)c(-c3ccccc3)c2n1 | inactive
C=C(C)COc1ccc(-c2nc(N)ncc2-c2ccccc2OC)c(O)c1 | 22 (active)
COCCCNC(=O)/C=C/c1ccc(OCc2c(F)cccc2Cl)cc1 | inactive
CN1CCN(c2ccc(CNS(=O)(=O)c3cccc(F)c3)cc2)CC1 | inactive
CCN1/C(=C\c2ccc3ccccc3[n+]2CC)Sc2cc(C)ccc21 | 13 (active)
O=C(Nc1cccc(F)c1)c1coc(=O)c(Br)c1 | inactive

SMILES | B-score
COc1cc(C(=S)N2CCOCC2)ccc1O | 42 (active)
CCn1c(O)c(N=NC(=O)c2cccc(S(=O)(=O)N3CCCCC3)c2)c2ccccc21 | 15 (active)
CC(OC(=O)CCCc1c[nH]c2ccccc12)C(=O)Nc1ccc(S(N)(=O)=O)cc1 (centres undefined) | inactive
Cc1ccc(S(=O)(=O)N2CCN(C(=O)Cc3sc(C)nc3-c3ccc(F)cc3)CC2)c(C)c1 | inactive
COCCCNC(=O)/C(C#N)=C/c1c(N2CCCCCC2)nc2ccccn2c1=O | inactive
Cc1cccn2c(=O)c(/C=C(\C#N)C(N)=O)c(N3CCCCCC3)nc12 | 12 (active)
C#CCCCc1nc2ccccc2c(=O)n1N | inactive
COc1cccc(/C=C/C(=O)OCC(=O)N2CCCc3ccccc32)c1 | inactive
COc1cc(S(=O)(=O)Nc2ncn[nH]2)ccc1Cl | inactive
O=C1c2ccccc2C(=O)c2c1cccc2N1CCN(C/C=C/c2ccccc2)CC1 | inactive
COc1cc(Cl)c(S(=O)(=O)N2CCN(Cc3ccc4c(c3)OCO4)CC2)cc1Cl | 37 (active)
NC(N)=N/N=C/c1ccc(Cl)c([N+](=O)[O-])c1 | 16 (active)
Cc1ncc([N+](=O)[O-])n1CCOC(=O)c1ccc(Br)cc1 | inactive
N=c1c2c3c(sc2ncn1CCCN1CCOCC1)CCCCC3 | inactive
N=c1c2c3c(sc2ncn1N)CCCC3 | inactive
CCc1c(C)nc(N)n2c(SCC(=O)NC3CCCCC3)nnc12 | inactive
O=C(Nc1nnc(SCc2ccccc2Cl)s1)c1cccc([N+](=O)[O-])c1 | 12 (active)
COc1ccc([N+](=O)[O-])cc1NC(=O)CC1SC(=Nc2cccc(C)c2C)N(/N=C(\C)c2ccc(C)cc2)C1=O (centres undefined) | inactive
COCCN(CCOC)S(=O)(=O)c1ccc(/C(O)=C(\C#N)c2nc3ccccc3[nH]2)cc1 | 11 (active)
O=C(/C=C/c1ccc(OCc2c(F)cccc2Cl)cc1)N1CCOCC1 | inactive
Cc1cccc(N2C(=O)SC(SC(=Nc3ccccc3)Nc3ccccc3)C2=O)c1 (centres undefined) | inactive
CCOc1ccc(N2C(=O)/C(=C/c3ccc(C)o3)N(C)C2=S)cc1 | inactive

SMILES | B-score
O=C(CN1CCN(S(=O)(=O)c2ccc(F)cc2)CC1)Nc1ccccc1F | inactive
C=CCc1cc(C)ccc1OCCCn1ccnc1 | inactive
C=CCc1cccc2cc(C(=O)OCC)c(=O)oc12 | inactive
COc1ccc(N2CCN(S(=O)(=O)CCNC(=O)C34CC5CC(CC(C5)C3)C4)CC2)cc1 | inactive
CCOC(=O)NN1C(=O)c2ccccc2NC1c1ccccc1O (centres undefined) | inactive
O=C(Nc1cccc(Cl)c1)c1cc([N+](=O)[O-])ccc1N1CCN(CCO)CC1 | inactive
C=CCSc1nnc(N2C(=O)C(O)=C(C(=O)c3ccco3)C2c2ccc(F)cc2)s1 (centres undefined) | inactive
CCN(CC)CCNc1ccc(Cl)cc1[N+](=O)[O-] | 20 (active)
CCOc1ccc(-c2nc(N)ncc2-c2ccccc2OC)c(O)c1 | inactive
CCCCCCCNc1nc(Cl)nc(NCCO)n1 | inactive
COC(=O)C1=C(C)NC(=O)CC1c1ccccc1OC (centres undefined) | inactive
COCCCNC(=S)NC(=O)c1ccccc1 | inactive
O=C1/C(=C\c2ccsc2)NC(=S)N1c1ccccc1 | inactive
O=c1cc(N2CCCCC2)c(-c2ccccc2)nn1Cc1cccc(F)c1 | inactive
CCOc1ccc(Nc2nc(Cc3nnc(SCC(=O)c4ccc(C)cc4)o3)cs2)cc1 | 30 (active)
O=C1CSC(c2ccc(Cl)cc2)N1 (centres undefined) | inactive
CCOC12CC(C)(C)CC(C)(CC3=C1C(=O)CC(C)(C)C3)C2 (centres undefined) | inactive
O=C1c2cccc3cccc(c23)N1CN1CCN(c2ccccn2)CC1 | 10 (active)
CCC(C)(C)NC(=O)c1cc([N+](=O)[O-])ccc1N1CCCCC1 | inactive
CC(NC(=O)COc1ccc(-c2ccccc2)cc1)C1CCCO1 (centres undefined) | inactive
CC(=O)Nc1ccc(C(=O)CSc2nnc(Cc3ccccc3)o2)cc1 | inactive
COc1nnc(-c2ccc(C)c(S(=O)(=O)N(C)C)c2)c2ccccc12 | inactive

SMILES | B-score
O=C(Nc1cccc(Cl)c1N1CCOCC1)c1ccc2c(c1)OCCO2 | inactive
CC1CC(C)CN(CCOc2cccc3ccccc23)C1 (centres undefined) | 11 (active)
CCOC(=O)C1=C(c2ccc(OC)cc2)C(=O)c2ccccc2C1=O | inactive
N#Cc1cccc(OC(=O)c2ccc3c(=O)n4c(nc3c2)CCC4)c1 | inactive
O=C(CN1CCN(c2ccccn2)CC1)N1CCc2ccccc21 | inactive
Cc1cccc(OCCCC(=O)Nc2ccc(S(=O)(=O)N3CCCC3)cc2)c1 | inactive
Cc1[nH]n(-c2ccccc2)c(=O)c1N=Nc1ccccc1C(=O)N1CCCCC1 | inactive
COc1cc2c(C(=O)N3CCN(C)CC3)c(CSc3ccccc3)n(C)c2cc1Br | 18 (active)
O=C(c1cc(Cl)cc(Cl)c1)N1CCC(=O)N(C(COCc2ccccc2)Cc2ccccc2)CC1 (centres undefined) | 12 (active)
OC(CNCC1CCCO1)Cn1c2ccc(Br)cc2c2cc(Br)ccc21 (centres undefined) | 17 (active)
O=C(NCc1cccc(C(F)(F)F)c1)c1cccc(S(=O)(=O)N2CCN(Cc3ccccc3)CC2)c1 | inactive
CN(C)c1ccc(/C=C2\NC(=S)N(Cc3ccccc3)C2=O)cc1 | 14 (active)
CCOC(=O)N1CCN(C(=O)c2ccc(S(=O)(=O)Nc3cccc(C(F)(F)F)c3)cc2)CC1 | inactive
O=C(c1ccc(F)cc1)c1c[nH]c(C(=O)NCc2cccnc2)c1 | inactive
CC(Sc1nn(-c2ccc(Cl)cc2)c(=S)s1)C(=O)NCC1CCCO1 (centres undefined) | inactive
Cc1cccc(C)c1NC(=O)C1(N(C(=O)c2ccccn2)c2ccc(O)cc2)CCCCC1 | inactive
COC(=O)c1ccc(C(=O)OC)c(NC(=S)N2CCN(c3cc(Cl)ccc3C)CC2)c1 | inactive
Cc1ccccc1C(CC(=O)c1cccs1)C(C#N)C#N (centres undefined) | inactive
COC(=O)c1cc(C(=O)OCC(=O)Nc2cc(C)on2)cc([N+](=O)[O-])c1 | inactive
CCn1cc(C(=O)N2CC=C(c3ccccc3)CC2)c(=O)c2ccc(C)nc21 | inactive
Fc1ccccc1/C=N/Nc1cc(N2CCCCC2)ncn1 | inactive
Cc1cccc(CCNC(=O)Cn2ncc3c([nH]c4ccc(C)cc43)c2=O)c1 | inactive

SMILES | B-score
Brc1ccccc1/C=N/Nc1nc2ccccc2o1 | inactive
COc1ccccc1NS(=O)(=O)c1ccc(C(=O)N2CCN(c3ccccc3O)CC2)cc1 | inactive
CCCCCOc1ccc(CSC2=NCCN2)cc1[N+](=O)[O-] | inactive
Cc1ccc(C(=O)COC(=O)c2cccc(N3C(=O)c4c(C)nc5ccccc5c4C3=O)c2)cc1C | inactive
CCN1CCN(c2c(Cl)cccc2NC(=O)c2ccc(Br)o2)CC1 | 11 (active)
CC(=O)c1ccc(N2CCN(C(=O)C3CCN(S(=O)(=O)c4ccc5c(c4)CC(C)N5C(=O)C4CC4)CC3)CC2)cc1 (centres undefined) | 19 (active)
Cc1ccc(S(=O)(=O)N2CCN(Cc3cccc(C)c3O)CC2)cc1 | inactive
O=C(NCC(=O)N1CCN(c2ncc(C(F)(F)F)cc2Cl)CC1)c1ccc(Br)o1 | inactive
O=c1c2ccccc2oc2nc3n(c(=O)c12)CCCS3 | inactive
COc1ccccc1C(=O)Nc1ccnn1C1CCN(Cc2cnn(C)c2)CC1 | inactive
O=C(CN1CCN(C(=O)c2ccco2)CC1)Nc1ccc2c(c1)OCO2 | inactive
CN1CCN(CCCCOc2cccc3ccccc23)CC1 | inactive
C=CCn1c(SCC(=O)/C(C#N)=C(\C)N)nc2sc(C)c(C)c2c1=O | inactive
Cc1cc(S(=O)(=O)c2cc3ccc(O)c(C)c3oc2=O)ccc1F | inactive
CCCCn1c(N)c(N(CC(C)C)C(=O)c2cccc(S(=O)(=O)N3CC(C)OC(C)C3)c2)c(=O)[nH]c1=O (centres undefined) | inactive
COc1ccc(OCCn2ccnc2C)cc1 | inactive
CCCCN(C)CCNC(=O)C1CCCN(S(=O)(=O)c2cccc3nsnc23)C1 (centres undefined) | 25 (active)
Cc1cccn2c(=O)c(/C=C(\C#N)S(=O)(=O)c3ccc(Cl)cc3)c(N3CCC(C(N)=O)CC3)nc12 | inactive
Cc1ccccc1CC1(CO)CCCN(Cc2ccc3c(c2)OCCO3)C1 (centres undefined) | inactive
O=C(Nc1cccc(Cl)c1N1CCOCC1)c1cccnc1 | inactive
CCOC(=O)C(CC)/C(C)=N\NC(=O)c1cccc(C)c1 (centres undefined) | inactive
